Most compounds without a hit are left out; they make up all but 1.5% or so of the library.
HTT ATP protect = protects HTT-Q103 PC12 cells, measured by ATP | PC12 HTT-Q103 induced, cytoprotection, ATP luminescence, 40 h | Potency, µM (series often up to 56.4 µM), inactives show cytoprotection (ATP increase), actives largely listed as activators | 230,000 compounds, 0.14% hits; also: % of control where 0% means no effect; nearly all actives have a fitted effect of over 45% in size
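Readout: ATPlite luminescence (ATP level). Model: stable PC12, inducible Htt exon1 Q103-GFP. Inducer: tebufenozide, 100 nM final. Compounds: dose series. No G418 in medium.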
HttQ103 aggreg = inhibitors of mutant huntingtin aggregate formation in PC12 cells | 220,000 compounds, 1.1% hits | PC12 HttQ103-GFP aggregates, Acumen cytometry, 40 h | Potency, µM (series often up to 46.1 µM), for inactives: at the top dose activity change, negative = inhibition, actives largely listed as inhibitors | AID 1688; also: % is scaled to controls: 0 for no effect and ±100 for the full control effect; nearly all actives have a fitted effect of over 60% in size
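Multiplexed with ATP-based cell death, this channel scores GFP aggregates in PC12 cells expressing inducible HTTex1-Q103-GFP. Induction used 100 nM tebufenozide; compounds were tested in concentration series.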
Epigenetic derep = epigenetic control regulation, reporter derepression; Potency, µM (doses to about 53.9 µM), for the others: top-dose GFP activation, usual class: activators; 280,000 compounds, 0.2% hits; murine LDR cells, GFP reporter derepression, 30 h; also: % of control where 0% means no effect; nearly all actives have a fitted effect of over 60% in size
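Murine LDR cells carrying a silenced, genomically integrated CMV-driven GFP reporter were exposed to compound for 30 hours at 37 C. After PBS washes, GFP-positive cells (20–120 um objects) were counted by laser-scanning microplate cytometry.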
NPSR antagonist = antagonists of human neuropeptide S receptor cAMP signaling; CHO-NPSR cells, cAMP TR-FRET, antagonist mode; Potency, µM (highest dose often 38.3 µM), inactives show at the highest dose activity change, negative = inhibition, actives largely listed as inhibitors; 220,000 compounds, 1% hits; AID 1461; also: % is scaled to controls: 0 for no effect and ±100 for the full control effect; nearly all actives have a fitted effect of over 50% in size
Target sequence (Q6W5P4 whole entry, looked up): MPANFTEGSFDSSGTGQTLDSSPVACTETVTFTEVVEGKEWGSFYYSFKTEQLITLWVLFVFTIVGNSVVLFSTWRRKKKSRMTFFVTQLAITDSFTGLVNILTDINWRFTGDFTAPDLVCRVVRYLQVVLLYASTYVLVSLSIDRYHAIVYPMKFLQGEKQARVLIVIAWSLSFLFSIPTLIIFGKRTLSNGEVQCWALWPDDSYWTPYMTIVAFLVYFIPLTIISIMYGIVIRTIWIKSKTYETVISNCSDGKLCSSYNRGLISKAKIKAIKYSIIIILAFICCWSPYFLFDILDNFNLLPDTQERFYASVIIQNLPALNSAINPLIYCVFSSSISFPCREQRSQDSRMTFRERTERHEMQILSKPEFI
Lamin A splicing = changes lamin A minigene splicing in HeLa cells | HeLa LMNA splicing GFP/RFP minigene ratio, 48 h | Potency, µM (top dose mostly 46.1 µM), without a hit: at the highest dose ratio change, negative = inhibition, hits mostly inhibitors | 200,000 compounds, 0.01% hits | AID 1487; active = well fitted inhibition curve with a large enough effect in the signal ratio, with a control signal flat, not every such curve was filed as active; inconclusive = small, poorly fitted or top-dose-only effect, or effect the other way, or a change in a side signal; the % refers to the signal ratio; also: % is scaled to controls: 0 for no effect and ±100 for the full control effect
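Read-out is the ratio of GFP to DsRed2 object intensity, acquired by 488 nm laser-scanning cytometry on HeLa lamin A-EGFP minigene reporter cells. Compound incubation 48 hrs at 37 °C in Opti-MEM with 2% FBS; DMSO 0.5% final.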
* hit, by the source's call; [ ] = another dose, or the depositor's remark. Unless noted, calls follow the shape of the dose curve; as a rule, active = well fitted curve in the direction sought with a large enough effect; inconclusive = small, poorly fitted or top-dose-only effect, or another doubt; inactive = no such curve, though single readings can be large; an effect the other way counts as inactive or inconclusive. Potency is read from the fitted curve at half-maximal effect.

For Cc1nc2sc(C(N)=O)c(N)c2c(C)c1CC(=O)c1ccccc1 the results were HTT ATP protect -41%, HttQ103 aggreg 3.5µM*, Epigenetic derep -2% and NPSR antagonist -3%.
Screening COC(=O)Cc1c(C)c2ccc3c(c2oc1=O)CN(Cc1ccc(Cl)cc1)CO3 returned Epigenetic derep 2%.
`CCOc1ccc(NC(=O)c2cc3cc(C)ccc3n2C)cc1` gave Epigenetic derep -3% and Lamin A splicing inconclusive.
COc1cc2nc(N3CCN(C(=O)OCc4ccccc4)C(C(=O)NC(C)(C)C)C3)nc(N)c2cc1OC (configuration not stated) was read as Epigenetic derep 0%, NPSR antagonist 13µM* and Lamin A splicing inconclusive.
S=C(Nc1ccccn1)c1ccccn1 was read as HTT ATP protect -24%, HttQ103 aggreg 15%, Epigenetic derep inconclusive, NPSR antagonist 2µM* and Lamin A splicing 8%.
For Cc1ccc2oc(-c3ccccc3)c(O)c(=O)c2c1 the results were HTT ATP protect 24%[1.9 µM] and Epigenetic derep 1%.
O=C1NCCN(Cc2ccc(F)cc2)C1=O was read as Epigenetic derep -4% and Lamin A splicing 3%[46 µM].
Screening Nc1nc(SCc2ccc(Cl)cc2Cl)nc2nc3c(cc12)CCCC3 returned HttQ103 aggreg -19%, Epigenetic derep 18µM*, NPSR antagonist -46% and Lamin A splicing inconclusive.
For COc1cc(NS(=O)(=O)c2ccc(OC)c(C)c2C)c(OC)cc1Cl the results were HTT ATP protect -59%, HttQ103 aggreg -31%, Epigenetic derep 1%, NPSR antagonist 20µM* and Lamin A splicing -6%.
Screening CCOC(=O)O[C@]1(C(=O)OCCl)CC[C@@H]2[C@H]3CCC4=CC(=O)C=C[C@]4(C)[C@@H]3[C@@H](O)C[C@@]21C returned HTT ATP protect -35%, HttQ103 aggreg 6% and Lamin A splicing 14%.
`Cc1ccc(S(=O)(=O)N[C@@H](Cc2ccccc2)C(=O)CCl)cc1` gave HTT ATP protect inconclusive, HttQ103 aggreg inconclusive, Epigenetic derep inconclusive, NPSR antagonist 20µM* and Lamin A splicing inconclusive.
Cc1c(NC(=O)c2cccc(NS(C)(=O)=O)c2)c(=O)n(-c2ccccc2)n1C was read as HTT ATP protect 8%[10 µM], HttQ103 aggreg 1µM*, Epigenetic derep 0% and NPSR antagonist 56%.
Screening CN1CCN(c2ccccc2NC(=O)c2ccc(-c3ccc(Cl)cc3Cl)o2)CC1 returned HTT ATP protect -86%, HttQ103 aggreg inconclusive, Epigenetic derep 3%, NPSR antagonist inconclusive and Lamin A splicing 1%.
`CCC1=C(c2ccc(C)cc2)S(=O)(=O)N=C1N1CCC(C(=O)Nc2ccccc2F)CC1` gave Epigenetic derep 0% and Lamin A splicing -8%[46 µM].
Screening C=CCn1c(-c2ccc(OC)cc2)nc2ccccc21 returned HTT ATP protect -28%[10 µM], HttQ103 aggreg 11µM*, Epigenetic derep 8%, NPSR antagonist -24%[46.1 µM] and Lamin A splicing -14%.
Screening O=C(c1ccc(Cl)cc1)N1CCC(c2nc3ccccc3o2)CC1 returned Epigenetic derep -2% and Lamin A splicing 2%[46 µM].
Screening CCC(C)NC(=O)c1ccccc1NC(=O)CN1C(=O)c2cccc3cccc1c23 (configuration not stated) returned Epigenetic derep 0%.
O=S(c1ccc2ccccc2c1)c1cnns1 (configuration not stated) was read as HTT ATP protect -88%, HttQ103 aggreg 18µM*, Epigenetic derep 13%, NPSR antagonist 10µM* and Lamin A splicing inconclusive.
Screening CCc1nnc(N/N=C/c2ccc(N3CCC(C)CC3)c([N+](=O)[O-])c2)n1N returned HTT ATP protect -4%[10 µM], HttQ103 aggreg -21%, Epigenetic derep 0%, NPSR antagonist -4% and Lamin A splicing -2%.
For CCOC(=O)C1CCN(C(=O)CSc2c3c(nc4ccccc24)CCC3)CC1 the results were HTT ATP protect 5%, HttQ103 aggreg 3%, Epigenetic derep 9% and NPSR antagonist -34%.
N#Cc1c(Sc2ncc(C(F)(F)F)cc2Cl)nsc1C/C=N\OCc1ccccc1Br was read as HTT ATP protect 11%[10 µM], HttQ103 aggreg 11%, Epigenetic derep inconclusive, NPSR antagonist 10µM* and Lamin A splicing 16%.
Screening Cc1nc(Nc2c(Cl)cccc2Cl)sc1C(=O)Nc1ccccc1 returned HTT ATP protect -15%[10 µM], HttQ103 aggreg 11µM*, Epigenetic derep -1%, NPSR antagonist -17% and Lamin A splicing inconclusive.
For COc1ccccc1-c1nnc(Sc2nc([N+](=O)[O-])nn2C)o1 the results were HTT ATP protect 18µM*, Epigenetic derep 0%, NPSR antagonist 4%[46.1 µM] and Lamin A splicing inconclusive.
`COc1ccc(OC)c(S(=O)(=O)Nc2cccc(-c3ccc(N4CCCCC4)nn3)c2)c1` gave Epigenetic derep inconclusive and Lamin A splicing 12%[46 µM].
`CC(C)CC(NC(=O)c1ccc(Cl)cc1)C(=O)OCC(=O)c1ccc2c(c1)NC(=O)CO2` (configuration not stated) gave HTT ATP protect -61%, HttQ103 aggreg -12%, Epigenetic derep 0%, NPSR antagonist 10µM* and Lamin A splicing inconclusive.
`CCOC(=O)c1c(-c2cccc([N+](=O)[O-])c2)csc1NC(=O)C1CC1` gave HTT ATP protect -14%, HttQ103 aggreg 26%, Epigenetic derep 1%, NPSR antagonist -28%[46.1 µM] and Lamin A splicing -8%.
`c1cc2c(cc1-c1cnc3n1CCC3)OCCO2` gave HTT ATP protect 26%, HttQ103 aggreg 25µM*, Epigenetic derep -1%, NPSR antagonist -5%[46.1 µM] and Lamin A splicing inconclusive.
Cc1ccc(C)c(NC(=O)CN2C(=O)COc3ccc(Cl)cc32)c1 was read as Epigenetic derep 4%.
Cc1cc(C)c2c(N)c(C(=O)c3ccccc3)sc2n1 was read as HTT ATP protect -4%[10 µM], HttQ103 aggreg -21%[9.22 µM], Epigenetic derep 0% and NPSR antagonist 4%.
Screening CC(=O)NC1=C(N(C)C2CCS(=O)(=O)C2)C(=O)c2ccccc2C1=O (configuration not stated) returned HttQ103 aggreg 13µM*, Epigenetic derep -2%, NPSR antagonist -59% and Lamin A splicing inconclusive.
CC(=O)N1CCN(c2nc(CC(C)C)c3c(c2C#N)CCC3)CC1 was read as HTT ATP protect -29%, HttQ103 aggreg 2%, Epigenetic derep -1%, NPSR antagonist -8%[46.1 µM] and Lamin A splicing inconclusive.
`COc1ccc(S(=O)(=O)N(CCc2ccccc2)CC(=O)NCc2ccc(C)cc2)cc1` gave Epigenetic derep -2%.
CCOC(=O)c1ccccc1NC(=O)CSc1nccn1Cc1ccco1 was read as Epigenetic derep 4% and Lamin A splicing 20%[46 µM].
